This is a sample that favours compounds with a hit; in the whole collection about 5.3% have one here.
VACV mCherry inh – qHTS for Stage-Specific Inhibitors of Vaccinia Orthopoxvirus: mCherry Reporter Primary qHTS. Vaccinia virus mCherry reporter infection, fluorescence. Potency, µM (doses to about 36.5 µM), without a hit: top-dose activity change, negative = inhibition, hits mostly inhibitors. hit rate 0.63% among 310,000. AID 720579, 2013; calls by dose curve; tested in A549 cells; further: nearly all actives have a fitted effect of over 35% in size
HCV inh – qHTS Assay for Inhibitors of Hepatitis C Virus (HCV); Huh7.5.1 HCVcc-Cre infection, luciferase reporter, 44 h; Potency, µM (titrated, usually from 41.8 µM), for inactives: top-dose activity change, negative = inhibition, hits mostly inhibitors; hit rate 3.4% among 340,000; AID 651820, 2012; active means well fitted inhibition curve with a large enough effect; inconclusive means small, poorly fitted or top-dose-only effect, or another doubt; inactive means no such curve, though single readings can be large or run the other way
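Infectious HCVcc-Cre (~0.5 moi) was added to cells just after compound, with cells seeded 4 h earlier at 1,000 per well. Luciferase activity after 44 h culture reported infection; substrate was incubated 15 min at room temperature before reading.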
VACV Venus inh – qHTS for Stage-Specific Inhibitors of Vaccinia Orthopoxvirus: Venus Reporter Primary qHTS; Vaccinia virus Venus reporter expression, fluorescence; Potency, µM (highest dose often 36.5 µM), without a hit: at the highest dose activity change, negative = inhibition, usual class: inhibitors; hit rate 0.46% among 330,000; AID 720580, 2013; calls by dose curve; tested in A549 cells; further: nearly all actives have a fitted effect of over 30% in size
Marburg entry inh – qHTS for inhibitors of binding or entry into cells for Marburg Virus; Marburg virus pseudotyped entry inhibition, cell reporter; Potency, µM (highest dose often 37.8 µM), for inactives: top-dose activity change, negative = inhibition, actives largely listed as inhibitors; hit rate 1.8% among 300,000; AID 540276, 2011; calls by dose curve; tested in HEK293 cells
LASV entry inh – qHTS for Inhibitors of binding or entry into cells for Lassa Virus; hit rate 1.2% among 300,000; Potency, µM (titrated, usually from 37.9 µM), without a hit: at the top dose activity change, negative = inhibition, most hits filed as inhibitors; AID 540256, 2011; Lassa virus pseudotype entry inhibition, cell reporter; calls by dose curve; tested in HEK293 cells; further: nearly all actives have a fitted effect of over 50% in size
FMDV inh – High Throughput Screening for Foot and Mouth Disease Virus Antivirals; hit rate 1.2% among 410,000; AID 1159524, 2015; FMDV antiviral cell-based qHTS; Potency, µM (top dose mostly 57.9 µM), inactives show top-dose activity change, negative = inhibition, hits mostly inhibitors; calls by dose curve; tested in HEK293T cells; further: read-out not given here; nearly all actives have a fitted effect of over 45% in size
Active calls of the source: *; i = inactive; ? = inconclusive; · = not tested or not shown; ! = not active in a repeat; [ ] = another dose, or the depositor's remark. On the % scale 0 is the no-effect control and ±100 the full control effect; potency means the concentration at half of the fitted maximal effect.

SMILES	VACV mCherry inh	HCV inh	VACV Venus inh	Marburg entry inh	LASV entry inh	FMDV inh
CC1CCN(S(=O)(=O)c2ccc(C(=O)Nc3ccccn3)cc2)CC1	i	?	-10.5%	?	22.1%	-9.9%
O=C(CN1CCN(c2ccc(O)cc2)CC1)Nc1cc(S(=O)(=O)N2CCCCC2)ccc1Cl	-16.1%	10µM*	-6.3%	-25.9%[46.1 µM]	-26.1%	0.0%
O=S(=O)(Nc1cccc2cccnc12)c1ccc(S(=O)(=O)N2CCCC2)cc1	-3.5%	2.82µM*	-9.6%	?	8.2µM*	·
Cc1c(C(=O)N2CCOCC2)oc2ccc(Br)cc12	-20.4%	-17.9%	-4.1%	-20.6%	-1.1%	34.9%
CSc1ncc(C(=O)Nc2ccccc2C(F)(F)F)c(-c2ccccc2)n1	-12.0%	·	-5.1%	·	6.4%[46.1 µM]	-14.2%
CN1CCN(c2ccc(-c3cccc(NC(=O)COc4ccc(Cl)cc4Cl)c3)nn2)CC1	-20.7%	11.2µM*	-4.9%	?	4.47µM*	?
CC1C(=O)N(Cc2cn(Cc3ccco3)nn2)CCS(=O)(=O)N1Cc1ccc(-c2ccc(Cl)cc2)cc1 (centres undefined)	-1.6%	·	-27.6%	·	·	?
CCCCN(CC)CCNC(=O)c1cc2c(=O)n(C)c3ccccc3c2s1	?	?	-8.2%	7.94µM*	?	-9.9%
O=C(Nc1ccccc1Br)N1CCN2CCCCC2C1 (centres undefined)	-6.1%	·	-9.8%	·	11.8%[46.1 µM]	-5.1%
O=c1c(-c2ccccc2)nc2cnc(N3CCOCC3)nc2n1-c1ccccc1	·	·	·	·	·	-8.2%
COc1ccccc1/C=C1\C=Cc2ccccc21	18.7%	·	-6.1%	·	·	·
CCN1CCN(c2ccc(S(=O)(=O)N3CCCCC3)cc2NC(=O)/C=C/c2ccc(OC(F)F)cc2)CC1	?	?	?	?	6.31µM*	-16.7%
CCOc1ccc(OCC)c(NC(=O)CN(C)S(=O)(=O)c2ccc3nc(C)sc3c2)c1	?	?	-23.8%	-2.5%	?	31.6µM*
Cc1cc(C)c(NS(=O)(=O)c2cccc3cccnc23)c(C)c1	-1.0%	11.0%	-12.1%	-21.7%[46.1 µM]	-1.4%	11.6%
COc1ccccc1CNc1nc(NCCOc2ccccc2Cl)c2sccc2n1	?	·	?	·	·	22.4µM*
O=C(CN1CCOCC1)N1CCN(c2nnc(-c3ccccc3)c3ccccc23)CC1	i	-6.1%	-5.7%	-0.9%	6.4%	-10.1%
O=C(Nc1ccc2nc(-c3cccs3)c(-c3cccs3)nc2c1)N1CCCCC1	-16.9%	·	-17.7%	·	·	·
CCCc1cnc2c(c1SCC(=O)Nc1ccc([N+](=O)[O-])cc1)c(=O)n(C)c(=O)n2C	-11.1%	·	?	·	?	15.8µM*
CCC1CN(CCNC(=O)c2cc(C)nn2CC)Cc2cc(OC)ccc2O1 (centres undefined)	-9.2%	·	-10.1%	·	·	10.4%
CCOc1ccc(Cl)cc1CNCCc1ccc(F)cc1	i	2.7%	-1.5%	?	7.3%[46.1 µM]	-23.5%
O=C(Cc1ccccc1F)Nc1cc(S(=O)(=O)N2CCCC2)ccc1Cl	·	-19.9%	·	·	·	12.8%
CC(C)(C)CC(C)(C)N=C1Nc2cc(Cl)c(Cl)cc2N[C@]12C[C@H]1CCCC(=O)N3CC[C@@H](C2)[C@@H]13	i	·	-12.8%	·	·	·
O=c1c2ccccc2[se]n1-c1ccccc1	-3.3%	-4.3%[8.37 µM]	-8.8%	18.3µM*	14.6µM*	10.5%
CCN(CCCNC(=O)c1cc2c(=O)n(CC)c3ccccc3c2s1)c1ccccc1	-14.3%	·	-8.8%	16.4%[46.1 µM]	-12.3%[46.1 µM]	-27.6%
Nc1nc(C2CC2)c(Sc2sc(N)nc2C2CC2)s1	·	-6.6%	?	?	2.51µM*	25.1µM*
SMILES	VACV mCherry inh	HCV inh	VACV Venus inh	Marburg entry inh	LASV entry inh	FMDV inh
Cc1cccc(Nc2nc(N)c([N+](=O)[O-])c(N3CCN(C)CC3)n2)c1	?	?	?	?	2.1%	-26.2%
CCn1c(=N)n(CC(O)COc2ccccc2)c2ccccc21 (centres undefined)	-21.1%	·	-15.1%	·	9.3%[46.1 µM]	-11.9%
CN1c2ccccc2C(C)(C)C12C=Cc1cc(O)ccc1O2 (centres undefined)	i	5.62µM*	62.5%	?	14.6µM*	·
COc1cccc(C(=O)CC2(O)C(=O)Nc3ccc(Cl)cc32)c1 (centres undefined)	2.4%	·	-5.4%	?	-8.0%[46.1 µM]	5.0%
COc1cccc(-c2cc(C(=O)NCc3ccccc3)[nH]n2)c1	-12.7%	·	-14.1%	·	7.94µM*	49.6%
Cc1sc2ncnc(Sc3nnnn3-c3ccccc3)c2c1C	11.2µM*!	?	?	?	?	·
Cc1ccc2cc(/C=C(\C#N)C(N)=O)c(N3CCCCC3)nc2c1	·	14.1µM*	·	-17.9%	9.8%	-15.7%
Cc1ccc(-c2nn(-c3ccccc3)cc2/C=N/NC(=O)c2ccc(Br)o2)cc1	·	-11.0%	-14.6%	?	-24.1%	28.2µM*
CCS(=O)(=O)N1CCc2cc(C(=O)NCc3ccccc3OC)ccc21	2.4%	·	-5.4%	-22.5%[46.1 µM]	24.8%[46.1 µM]	29.3%
c1csc(CNc2ccc3c(c2)OCCO3)c1	-23.2%	?	-14.8%	1µM*	?	?
CCOC(=O)Cc1csc(NC(=O)COc2ccc(OC)cc2)n1	i	-26.0%	-4.0%	·	·	?
CCCn1c(N2CCN(CC(=O)c3c[nH]c4ccccc34)CC2)nc2c1c(=O)[nH]c(=O)n2C	?	12.6µM*	?	?	?	?
Cc1ccc(CNC(=O)C(=O)NCC2CCCN2S(=O)(=O)c2cc(C)ccc2C)cc1 (centres undefined)	-14.9%	?	-19.9%	?	?	-15.6%
O=c1c2cc(NC(=S)NCCCN3CCC(Cc4ccccc4)CC3)ccc2nc2n1CCCCC2	-20.9%	?	?	7.08µM*	?	-20.8%
O=C(NCC1CCCCC1)C1(CC2CC(c3cccc(Br)c3)=NO2)CCNCC1 (centres undefined)	11.2µM*	?	10µM*	·	·	0.3%
c1ccc(N(c2ccccc2)c2nc(N3CCCC3)nc(-n3ccnc3)n2)cc1	·	?	·	?	1.64µM*	?
COc1ccc(OC)c2c1C(=O)C(Cl)=C(Cl)C2=O	·	?	·	·	·	20µM*
c1ccc(-c2nc(NC3CCCC3)c3ccccc3n2)cc1	-14.2%	1.26µM*	?	?	-25.2%	?
CC1CCN(CCOCCOc2ccccc2-c2ccccc2)CC1	-9.8%	?	-14.2%	?	?	-11.6%
Cc1[nH][nH]c(=O)c1C(c1c(C)[nH][nH]c1=O)c1cn(Cc2ccc(Cl)c(Cl)c2)c2ccccc12	-27.0%	3.7%	-21.1%	8.2µM*	?	?

Assay outcomes from PubChem.
